# Hit rate of the full screen: of about 290,000 compounds, about 3,100 (1.1%) were called active. What follows is part of a selection rich in actives, with near analogues and random picks from the rest. A number with no mark means an inactive call. Rule as the data show it: active = inhibition above about 16% (passing the limit was not always enough); inactive = the rest.
# Target: Neuropeptides B/W receptor type 1 (Homo sapiens) (UniProt P48145)
# Assay: GPR7 receptor antagonists, primary screen, cell-based, fluorescence, single concentration (AID 1861);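 also: cells stimulated with the agonist NPW; 0% = agonist with vehicle and 100% = vehicle without agonist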
# Details: GPR7-expressing cells, fluorescence antagonist assay; at 4.4 µM; hits give high values
# Sequence of Neuropeptides B/W receptor type 1 (Homo sapiens) (P48145 whole entry, looked up): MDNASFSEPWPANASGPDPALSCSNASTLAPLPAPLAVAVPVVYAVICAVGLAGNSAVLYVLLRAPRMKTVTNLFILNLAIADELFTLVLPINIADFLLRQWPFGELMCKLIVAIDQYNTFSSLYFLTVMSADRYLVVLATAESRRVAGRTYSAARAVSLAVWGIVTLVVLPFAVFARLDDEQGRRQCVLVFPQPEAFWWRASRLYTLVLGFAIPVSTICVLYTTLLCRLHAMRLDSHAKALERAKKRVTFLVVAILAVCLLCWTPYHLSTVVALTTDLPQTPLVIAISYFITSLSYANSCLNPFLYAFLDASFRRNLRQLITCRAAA
row,Compound,inhibition
1,Cc1ccnc(-n2c(C)cc(/C=C3\C(=O)NC(=S)N(C)C3=O)c2C)c1,-2.63%
2,CCN1CCN(Cc2cc(OC)c3c(c2)OCO3)CC1,-5.46%
3,COc1ccc(CNCCc2ccc3c(c2)OCO3)c(OC)c1OC,18.9%
4,COC(=O)N(c1ccc(OC)cc1)P1(=S)OCCC(C)O1 (stereo not given),-1.86%
5,CSc1ccc(C(=O)C2CCCN(Cc3ccn[nH]3)C2)cc1 (stereo not given),5.68%
6,COc1ccc(CNCCc2c[nH]c3ccccc23)cc1OC,3.96%
7,CCOC(=O)C1(CCc2ccccc2)CCN(Cc2ccco2)CC1,-1.12%
8,CCCCCCN=C(CC)c1c(O)n(CCCC)c(=O)[nH]c1=O,-13.1%
9,CCOc1ccc(-c2cc(C)[n+](CCN(CC)CC)c(-c3ccc(OCC)cc3)c2)cc1,24.6% (active)
10,CCC(C)n1c(O)c(/C=N/Nc2nc3c(c(=O)n(C)c(=O)n3C)n2C)c(=O)[nH]c1=S (stereo not given),-8.09%
11,CN1CCC(OC(=O)c2cccc(F)c2)CC1,1.33%
12,COc1cc2nc(N3CCN(C(=O)[C@@H]4CCCO4)CC3)nc(N)c2cc1OC,-11.2%
13,Cc1c(Oc2cc(NN3CCCCC3)c([N+](=O)[O-])cc2[N+](=O)[O-])cccc1[N+](=O)[O-],-6.67%
14,CCOC(=O)C1(Cc2ccc(Cl)cc2)CCN(C(C)CCn2cccn2)CC1 (stereo not given),37.6% (active)
15,COc1ccc(Br)cc1CNCCc1cccc(Cl)c1,35.6% (active)
